# DT40 TDP1 CPT = DT40-hTDP1 cell growth loss with CPT; 420,000 compounds, 12% hits; chicken DT40 Tdp1-/-;hTDP1 cells + 20 nM CPT, ATP luminescence, 48 h; Potency, µM (titrated, usually from 46.2 µM), without a hit: at the top dose activity change, negative = growth inhibition, hits mostly inhibitors; note: % is set by controls: 0 for no effect and ±100 for the full control effect; nearly all actives have a fitted effect of over 55% in size
#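 Cell growth measured by CellTiter-Glo luminescence after a minimum 48 h, 37 C compound exposure with 20 nM CPT in Tdp1-knockout DT40 cells stably expressing hTDP1, seeded 400/well; qHTS titration format.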
# ClpP mod = qHTS Assay for Activators of ClpP | purified B. subtilis ClpP, FRET peptide cleavage, 20 min | Potency, µM (titrated, usually from 57.5 µM), for inactives: at the top dose activity change, negative = active | ATP-dependent Clp protease proteolytic subunit (Bacillus subtilis (strain 168)), P80244 | 340,000 compounds, 1.9% hits | AID 651965, 2013; active = well fitted falling curve with a large enough effect; inconclusive = small, poorly fitted or top-dose-only effect; inactive = no such curve, though single readings can be large or run the other way; note: the source files actives as falling curves though it sought activators and does not explain the sign; nearly all actives have a fitted effect of over 65% in size
#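 ClpP 10 microg/mL final, pH 8 Tris/KCl buffer with BSA, glycerol, Tween-20; compound pinned in; FRET-FV substrate; RT 20 min; Ex320/Em430; ΔFRET vs ADEP 5.8 microM, DMSO, no enzyme.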
# TDP1 inh = TDP1 (human) enzyme inhibition. Q9NUW8. recombinant TDP1, AlphaScreen DNA substrate cleavage. Potency, µM (highest dose often 130 µM), for inactives: top-dose activity change, negative = inhibition, usual class: inhibitors. 350,000 compounds, 0.28% hits. AID 485290; note: % is set by controls: 0 for no effect and ±100 for the full control effect; nearly all actives have a fitted effect of over 40% in size
# Target sequence (Q9NUW8 whole entry, looked up): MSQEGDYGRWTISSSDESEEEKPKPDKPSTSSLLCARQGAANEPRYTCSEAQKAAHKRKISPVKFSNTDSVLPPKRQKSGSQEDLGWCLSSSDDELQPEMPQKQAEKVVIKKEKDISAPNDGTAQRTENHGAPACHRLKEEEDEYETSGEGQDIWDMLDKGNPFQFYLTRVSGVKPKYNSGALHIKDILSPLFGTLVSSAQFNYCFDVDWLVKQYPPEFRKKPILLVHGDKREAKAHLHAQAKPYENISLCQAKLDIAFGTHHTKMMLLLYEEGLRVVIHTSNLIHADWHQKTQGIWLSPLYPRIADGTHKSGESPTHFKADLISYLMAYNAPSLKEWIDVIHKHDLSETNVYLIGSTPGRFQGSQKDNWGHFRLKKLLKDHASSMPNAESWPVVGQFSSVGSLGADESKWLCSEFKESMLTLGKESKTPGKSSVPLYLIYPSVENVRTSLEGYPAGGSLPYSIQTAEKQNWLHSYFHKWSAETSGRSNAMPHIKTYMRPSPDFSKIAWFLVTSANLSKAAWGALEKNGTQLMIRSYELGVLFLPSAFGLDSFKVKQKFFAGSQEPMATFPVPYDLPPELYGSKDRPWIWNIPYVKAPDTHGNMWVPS
#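 E. coli-derived human Tdp1, 1 nM final. Cpd preinc 15 min RT; substrate 15 nM final, 5 min RT; AS bead mix 10 ug/ml final, 10 min RT. Signal loss = tyrosine-FITC cleavage. No-enzyme wells = max signal.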
# DT40 TDP1 no CPT = qHTS for Inhibitors of human tyrosyl-DNA phosphodiesterase 1 (TDP1): qHTS in cells in absence of CPT; DT40 Tdp1-/- hTDP1 cells, no CPT, ATP luminescence, 48 h; Potency, µM (top dose mostly 46.2 µM), for the others: top-dose activity change, negative = growth inhibition, actives largely listed as inhibitors; 420,000 compounds, 15% hits; note: % is set by controls: 0 for no effect and ±100 for the full control effect; nearly all actives have a fitted effect of over 55% in size
#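 Chicken DT40 Tdp1-/- cells complemented with human TDP1, screened without camptothecin (DMSO vehicle only), 400 cells/well. Compounds pin-transferred, cells incubated at 37 °C for at least 48 hr. Growth read as ATP-dependent luminescence (CellTiter-Glo, 30 min at RT).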
# * marks the source's active call; other numbers are inactive results; ? = inconclusive; nt = no result shown; ! = a repeat was not active; [ ] = dose if it differs, or a comment. The list is not random: actives were taken first. Their share in the collection is about 17%. Unless noted, calls come from the whole dose curve; as a rule, active = well fitted curve in the direction sought with a large enough effect; inconclusive = small, poorly fitted or top-dose-only effect, or another doubt; inactive = no such curve, though single readings can be large; an effect the other way counts as inactive or inconclusive. Potency is the fitted concentration of half-maximal effect.
SMILES,DT40 TDP1 CPT,ClpP mod,TDP1 inh,DT40 TDP1 no CPT
Cc1nc2c(C(=O)NCc3ccccc3)cnn2c(C)c1Cc1ccc(F)cc1,7.31µM*,3.9%,5.2%,8.2µM*
CCC(C(=O)NC(N)=O)c1ccccc1 (centres undefined),12.7%,nt,nt,14.5%
CCc1ccc(C(C(=O)NC2CCCCC2)N(C(=O)c2csnn2)C2CC2)cc1 (centres undefined),16.4µM*,nt,-3.8%[0.0935 µM],?
COc1ccc2nc(NC(=O)CNS(=O)(=O)c3cccs3)sc2c1,-6.8%,-1.4%,3.9%,-10.9%
CCOC(=O)C1(CCOc2ccccc2)CCN(Cc2ccc(OC)c(COC)c2)CC1,18.4µM*,-12.0%,nt,18.4µM*
CC(/C=N/Nc1nc(C)cc(=O)[nH]1)=C\c1ccccc1,?,-6.5%,7.9%,-8.6%
CCOc1ccc(CCNC(=O)CS(=O)(=O)Cc2nc(-c3ccc(OC)cc3)oc2C)cc1,-8.7%,-18.0%,1.0%,?
CC(NC(=O)NC1CCCCC1)C(c1cccs1)N1CCN(c2ccccc2)CC1 (centres undefined),?,-0.4%,0.0%,20.6µM*
O=C(/C=C/c1ccccc1[N+](=O)[O-])NCCc1ccc(F)cc1,-19.4%,0.2%,5.5%,?
COC(=O)C1=C(C)N(Cc2ccccc2)C(=O)N[C@H]1c1ccccc1,?,-0.9%,8.1%,-20.8%
COc1ccc(C2CC(C(F)(F)F)n3nc(C(=O)N(C)Cc4cn(C)nc4C)c(Cl)c3N2)cc1 (centres undefined),?,0.9%,0.0%,18.4µM*
CCOC(=O)[C@]12CCCC=C1N(Cc1ccc(Cl)cc1Cl)C(=O)[C@H](CC(=O)NCCCCc1ccccc1)C2,?,-2.3%,nt,?
Cc1ccn2c(C(=O)CSc3ccccc3)c(C)nc2c1,8.2µM*,-0.8%,-0.6%,8.2µM*
O=C(Nc1cccc(F)c1)N1CC2(CCN(C(=O)c3ccncc3)CC2)C1,?,nt,nt,-9.2%
CCc1ccc(/C=C2\SC(N3CCCC3)=NC2=O)cc1,0.5%,nt,-3.7%,?
COCCNC(=O)/C(C#N)=C/c1c(N2CCN(c3cccc(Cl)c3)CC2)nc2c(C)cccn2c1=O,16.4µM*,3.7%,nt,23.1µM*
Cc1nc2nc(-c3ccco3)[nH]n2c(=O)c1Cc1ccccc1,-6.7%,28.2µM*,-1.0%,-5.5%
O=C(COC(=O)/C=C/c1ccccc1Cl)NCCNC(=O)COC(=O)/C=C/c1ccccc1Cl,-1.0%,1.9%,1.5%[56.1 µM],-14.1%
CC(C)(C)NC(=O)C(c1cccs1)N(CC1CCCO1)C(=O)c1ccc(-c2ccccc2)[nH]1 (centres undefined),23.1µM*,-19.8%,8.1%,20.6µM*
O=C(COc1ccccc1)Nc1cccc(-c2nc3cc4ccccc4cc3[nH]2)c1,14.6µM*,6.31µM*,-2.5%,20.6µM*
N#CC(=C1Nc2ccccc2N1)S(=O)(=O)c1ccccc1,?,nt,4.9%,?
Cc1cccc(C)c1NC(=O)C(c1ccccc1)n1c(=O)c(-c2ccco2)nc2ccccc21 (centres undefined),?,4.1%,nt,?
CN1C(=O)NC(c2cccc([N+](=O)[O-])c2)C2=C1CCCC2=O (centres undefined),3.1%,2.3%,nt,1.2%
COc1cc2c(cc1NC(=O)C(F)(F)F)-c1ccc(NC(=O)C(F)(F)F)cc1C2,-17.8%,2.4%,nt,-15.8%
O=C(C[N+]1(CCc2ccccc2)CCOCC1)c1cccc([N+](=O)[O-])c1,-4.3%,0.4%,nt,-20.4%
SMILES,DT40 TDP1 CPT,ClpP mod,TDP1 inh,DT40 TDP1 no CPT
COc1cc(OC)cc(C(=O)NCC(=O)N2CC=C(c3ccccc3)CC2)c1,3.26µM*,-4.6%,nt,4.61µM*
Cc1cc(F)ccc1C(O)c1ncc(-c2ccc3ccccc3c2)[nH]1 (centres undefined),-26.5%,5.4%,nt,?
COc1ccccc1OCc1ccc(C(=O)NCC(C)C)o1,22.6%,nt,5.5%,-23.5%
Cc1ccc(C(=O)c2oc3ccccc3c2NC(=O)c2cc(-c3ccccc3O)n[nH]2)cc1,25.9µM*,7.2%,1.2%,10.3µM*
c1ccn2c(c1)nc1c2nc2ccccn21,-26.4%,-13.5%,1.0%,-24.3%
COc1ccccc1OCC(=O)N1CCN(C(=O)COc2ccccc2OC)CC1,8.2%,nt,nt,5.5%
COc1ccccc1N1CCN(Cc2cc(=O)c(OCC(=O)Nc3ccccc3)co2)CC1,?,25.1µM*,-1.6%,?
Cc1sc(N/N=C/c2ccco2)nc1-c1ccccc1,?,-2.5%,7.7%,23.1µM*
COc1ccc([C@H]2CC(=O)C=C(c3cccc(C(C)C)c3)C2)cc1OC,20.6µM*,1.9%,-0.3%,16.4µM*
N#Cc1c(Nc2ccccc2)[n+]([O-])c2ccc(Cl)cc2[n+]1[O-],6.51µM*,2.2%,nt,?
CN(Cc1ccon1)C(=O)c1cnn(-c2ncc3c(n2)-c2ccccc2CCC3)c1C1CC1,-2.1%[9.04 µM],nt,nt,?
COc1nc(Nc2ccccc2F)nc(OC)n1,-6.6%,nt,nt,4.3%
COc1cccc(-c2nc(SCC(=O)Nc3ccc4c(c3)OCCO4)c(-c3ccccc3)[nH]2)c1,23.1µM*,-18.0%,12.5%,18.4µM*
Cc1csc(=O)n1CCC(=O)OCC(=O)Nc1ncc(Cl)cc1Cl,-1.1%,-0.1%,nt,-9.0%
CCc1nnc(NC(=O)CCC(=O)NCc2ccccc2Cl)s1,-8.7%,-0.3%,2.5%,22.3%
CNc1nc(N)c([N+](=O)[O-])c(NC2CCCCC2)n1,-3.7%,-5.6%,nt,?
Cc1ccc(-c2cc(C(=O)O)c3cc(Br)ccc3n2)o1,1.5%,?,nt,-11.1%
CCCCc1ncc(CN2CCC(n3nccc3NC(=O)c3ccccc3OC)CC2)[nH]1,?,-0.5%,2.0%,14.6µM*
O=C(CSc1ccccc1C(=O)NCc1ccccc1)NC12CC3CC(CC(C3)C1)C2,?,0.9%,2.6%,29.1µM*
O=C(N/N=C/c1cc([N+](=O)[O-])ccc1O)c1cc(-c2ccccc2)nc2ccccc12,5.8µM*,1.0%,2.3%,5.8µM*
